Reference: PubChem BioAssay AID651744 (Broad Institute, 2012)
The campaign covered roughly 5,600 compounds. About 3,100 (55%) were called active. About 3% were inconclusive and are not listed.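 How the source made its calls: active means mean loss of cell viability signal at or above a set limit, and enough replicates individually reaching it; inconclusive means meets only the mean limit or only the replicate share; inactive means meets neither condition.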 The set was probably picked from earlier hits. Only a sample is shown.

Test: viability loss of mouse 3T3 cells – cell-based, cherry-pick, single point, set 2, cytotoxicity control, confirmation (AID 651744);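 further: 0% = median of neutral control wells and 100% = median of positive control wells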
Settings: NIH/3T3 viability, CellTiter-Glo ATP luminescence, 90 h; at 24.9 µM; stronger effect = higher value
For `C[C@H]1CCCCO[C@H](CN(C)S(=O)(=O)c2ccc(Cl)cc2)[C@@H](C)CN([C@@H](C)CO)C(=O)c2cc(NC(=O)Nc3ccc4c(c3)OCO4)ccc2O1`, the inhibition was 7.66% (inactive).
For `CS(=O)(=O)N1[C@@H](C#N)[C@H](c2ccc(C#CC3CCCCC3)cc2)[C@@H]1CO`, the inhibition was 75.2% (active).
With `CN(C)C(=O)c1ccc(-c2ccc3c(c2)[C@H]2[C@H](CCN2C(=O)c2ccc4c(c2)OCO4)[C@H](CO)N3)cc1` the inhibition was -8.51% (inactive).
For `CC(=O)N1CC[C@@H]2[C@H](CO)Nc3ccc(C#Cc4ccccc4F)cc3[C@@H]21`, the inhibition was 33.2% (active).
In the case of `Cc1ccc(S(=O)(=O)N(C)C[C@@H]2OCCCC[C@@H](C)Oc3ccc(NS(=O)(=O)c4ccc(F)cc4)cc3C(=O)N([C@H](C)CO)C[C@H]2C)cc1`, the inhibition is reported as -22.2% (inactive).
With `C[C@@H]1CN([C@@H](C)CO)S(=O)(=O)c2ccc(C#Cc3ccc(F)cc3)cc2O[C@H]1CN(C)C(=O)c1ccccn1` the inhibition was 92.1% (active).
For `COCC(=O)N(C)C[C@@H]1Oc2ncc(C#Cc3ccccc3OC)cc2C(=O)N([C@@H](C)CO)C[C@H]1C`, the inhibition was 34.8% (active).
With `C[C@H]1CCCCO[C@H](CN(C)Cc2ccccc2)[C@@H](C)CN([C@@H](C)CO)C(=O)c2cc(NC(=O)c3ccccc3)ccc2O1` the inhibition was 40.7% (active).
For `O=C(C[C@@H]1C[C@@H]2c3cc(NC(=O)c4ccc5c(c4)OCO5)ccc3O[C@@H]2[C@@H](CO)O1)NCc1ccc(Cl)cc1`, the inhibition was 14.5% (inactive).
In the case of `C[C@H](CO)N1C[C@H](C)[C@@H](CN(C)C(=O)Nc2ccnc(N3CCOCC3)c2)OCc2ccccc2-c2ccccc2C1=O`, the inhibition is reported as 17.3% (inactive).
With `C[C@@H]1CN([C@@H](C)CO)C(=O)c2cc(NC(=O)C3CCCCC3)ccc2O[C@@H](C)CCCCO[C@H]1CN(C)Cc1ccncc1` the inhibition was -15.9% (inactive).
For `O=C(C[C@@H]1C[C@H]2c3cc(NC(=O)C4CCC4)ccc3O[C@H]2[C@@H](CO)O1)NCc1ccc2c(c1)OCO2`, the inhibition was -13.1% (inactive).
With `C[C@@H]1CN([C@H](C)CO)C(=O)c2cc(NC(=O)Nc3ccc(F)cc3)ccc2O[C@@H](C)CCCCO[C@H]1CN(C)Cc1ccc(Cl)c(Cl)c1` the inhibition was 81.1% (active).
With `COCCNC[C@@H]1[C@H](c2ccccc2)[C@H](CO)N1c1nc(C)c(C)s1` the inhibition was 5.9% (inactive).
In the case of `COc1ccc(CN(C)C[C@H]2Oc3ccc(NS(=O)(=O)c4ccc(Cl)cc4)cc3CC(=O)N([C@@H](C)CO)C[C@H]2C)cc1`, the inhibition is reported as 36.9% (active).
With `CN1C(=O)c2cc(NC(=O)c3cnccn3)ccc2OC[C@@H]2O[C@H](CC(=O)N[C@@H]3CCN(Cc4ccccc4)C3)CC[C@@H]21` the inhibition was -11.4% (inactive).
For `C[C@@H]1CN([C@H](C)CO)S(=O)(=O)c2ccc(-c3cccc(C#N)c3)cc2O[C@@H]1CN(C)C(=O)Nc1ccccc1F`, the inhibition was 77.8% (active).
For `C[C@H]1CN([C@@H](C)CO)S(=O)(=O)c2ccc(C#CC3CCCC3)cc2O[C@@H]1CN(C)C(=O)c1cccc(F)c1`, the inhibition was 105% (active).
In the case of `CCC(=O)N1CCCCN2[C@H](C1)[C@@H](c1ccc(/C=C/c3ccccc3)cc1)[C@@H]2CO`, the inhibition is reported as 103% (active).
With `O=C(c1ccccc1F)N1C[C@H]2[C@@H](c3ccccc31)[C@@H](CO)N2C(=O)c1ccc(F)cc1` the inhibition was 9.61% (inactive).
For `CN1c2ccc(-c3ccccc3)cc2[C@@H]2[C@@H](CCN2C(=O)c2ccncc2)[C@@H]1CO`, the inhibition was 18.7% (inactive).
For `C[C@@H]1CCCCO[C@@H](CN(C)S(=O)(=O)c2ccc(Cl)cc2)[C@H](C)CN([C@@H](C)CO)C(=O)c2cc(NC(=O)Cc3ccccc3)ccc2O1`, the inhibition was 12.4% (inactive).
With `C[C@H](CO)N1C[C@H](C)[C@@H](CN(C)C(=O)C2CCCCC2)Oc2cc(-c3ccccc3)ccc2S1(=O)=O` the inhibition was 33.8% (active).
With `Cc1noc(C)c1S(=O)(=O)Nc1ccc2c(c1)C(=O)N([C@@H](C)CO)C[C@H](C)[C@@H](CN(C)C(=O)Nc1cccc3ccccc13)OCCCC[C@H](C)O2` the inhibition was 13.2% (inactive).
With `C[C@@H]1CN([C@H](C)CO)C(=O)c2cc(NS(=O)(=O)c3cccs3)ccc2O[C@@H](C)CCCCO[C@H]1CN(C)Cc1ccc(C(F)(F)F)cc1` the inhibition was 103% (active).
For `C[C@H]1CN([C@@H](C)CO)C(=O)c2cccc(NS(=O)(=O)c3cn(C)cn3)c2O[C@@H]1CN(C)CC1CCCCC1`, the inhibition was 0.698% (inactive).
For `C[C@@H]1CN([C@@H](C)CO)S(=O)(=O)c2ccc(C#Cc3ccc(F)cc3)cc2O[C@H]1CN(C)C(=O)NC1CCCC1`, the inhibition was 90.7% (active).
For `CN(C)C(=O)c1ccc(-c2ccc([C@H]3[C@@H](CO)N4CCCCN(CC5CC5)C[C@H]34)cc2)cc1`, the inhibition was -3.83% (inactive).
With `Cc1ccccc1-c1ccc([C@@H]2[C@H](CO)N3CCCCN(S(=O)(=O)c4ccc(F)cc4)C[C@@H]23)cc1` the inhibition was 102% (active).
With `CC(C)C#Cc1ccc([C@H]2[C@H](CO)N3CCCCN(C(=O)NC(C)C)C[C@@H]23)cc1` the inhibition was 50% (active).
With `C[C@H](CO)N1C[C@H](C)[C@@H](CN(C)Cc2ccncc2)Oc2cc(Br)ccc2S1(=O)=O` the inhibition was 51.2% (active).
In the case of `OC[C@@H]1[C@H](c2ccc(C#CC3(O)CCCC3)cc2)[C@H]2CN(Cc3cncnc3)CCCCN12`, the inhibition is reported as 16.8% (inactive).
In the case of `N#Cc1cccc(-c2ccc([C@H]3[C@H](CO)N4CCCCN(C(=O)Nc5cccc(F)c5)C[C@@H]34)cc2)c1`, the inhibition is reported as 105% (active).
For `COc1ccc(-c2ccc3c(c2)[C@@H]2[C@@H](CCN2C(=O)Cc2ccccn2)[C@H](CO)N3C)cc1`, the inhibition was 9.06% (inactive).
In the case of `O=C(Cc1ccccc1)N1CC[C@H]2[C@H](CO)Nc3ccc(-c4ccccc4F)cc3[C@H]21`, the inhibition is reported as 48.1% (active).
With `O=C(c1cccc(F)c1)N1CCCCN2[C@H](CO)[C@H](c3ccc(-c4ccncc4)cc3)[C@H]2C1` the inhibition was -0.739% (inactive).
For `CCCC#Cc1ccc2c(c1)O[C@H](CN(C)C(=O)CC)[C@@H](C)CN([C@H](C)CO)S2(=O)=O`, the inhibition was 48.4% (active).
With `CCCNC(=O)N(C)C[C@@H]1Oc2ncc(C#Cc3ccccc3F)cc2C(=O)N([C@@H](C)CO)C[C@H]1C` the inhibition was 41.6% (active).
For `COc1ccc(NC(=O)N(C)C[C@H]2OCCCC[C@H](C)Oc3ccc(NC(=O)Nc4ccc(C(F)(F)F)cc4)cc3C(=O)N([C@@H](C)CO)C[C@@H]2C)cc1`, the inhibition was 20.7% (inactive).
For `COc1cccc(S(=O)(=O)N2CCCCN3[C@H](C2)[C@H](c2ccc(C#CC(C)C)cc2)[C@@H]3CO)c1`, the inhibition was 26.4% (inactive).
In the case of `COc1ccc(S(=O)(=O)N(C)C[C@H]2Oc3c(NC(=O)Nc4cccc5ccccc45)cccc3C(=O)N([C@@H](C)CO)C[C@H]2C)cc1`, the inhibition is reported as 26.1% (inactive).
For `C[C@@H]1CN([C@H](C)CO)S(=O)(=O)c2ccc(C#CC3CCCC3)cc2O[C@@H]1CN(C)C(=O)Cc1ccncc1`, the inhibition was 85.1% (active).
In the case of `Cc1cccc(-c2ccc([C@@H]3[C@@H](CO)N4CCCCN(S(=O)(=O)c5cccs5)C[C@H]34)cc2)c1`, the inhibition is reported as 95.2% (active).
For `COc1ccc(S(=O)(=O)Nc2ccc3c(c2)C(=O)N([C@@H](C)CO)C[C@H](C)[C@H](CN(C)Cc2ccc(C(F)(F)F)cc2)O3)cc1`, the inhibition was 35.2% (active).
With `C[C@@H]1CN([C@H](C)CO)C(=O)Cc2cc(NC(=O)c3ccncc3)ccc2O[C@H]1CN(C)Cc1ccc(-c2ccccc2)cc1` the inhibition was 102% (active).
For `COc1ccc(S(=O)(=O)Nc2ccc3c(c2)C(=O)N([C@H](C)CO)C[C@@H](C)[C@@H](CN(C)CC2CCCCC2)OCCCC[C@@H](C)O3)cc1`, the inhibition was 107% (active).
With `N#C[C@@H]1[C@H](c2ccc(C#Cc3cccc(F)c3)cc2)[C@@H](CO)N1C(=O)C1CCCC1` the inhibition was 105% (active).
In the case of `COc1ccccc1C#Cc1ccc([C@H]2[C@H](CO)N3CCCCN(C(=O)C4CCC4)C[C@@H]23)cc1`, the inhibition is reported as 105% (active).
For `O=C(Nc1ccccc1)N1CCCCN2[C@H](CO)[C@@H](c3ccc(C#Cc4ccccn4)cc3)[C@H]2C1`, the inhibition was 9.74% (inactive).
In the case of `C[C@@H]1CN([C@H](C)CO)S(=O)(=O)c2ccc(C3=CCCC3)cc2O[C@H]1CN(C)Cc1ccccc1F`, the inhibition is reported as 106% (active).
In the case of `C[C@@H]1CCCCO[C@H](CN(C)C(=O)CCC(F)(F)F)[C@H](C)CN([C@H](C)CO)C(=O)c2cc(NS(C)(=O)=O)ccc2O1`, the inhibition is reported as 4.09% (inactive).
With `C[C@@H]1CN([C@@H](C)CO)S(=O)(=O)c2ccc(-c3ccncc3)cc2O[C@@H]1CN(C)C(=O)Nc1ccc(F)cc1` the inhibition was 21.8% (inactive).
For `O=S(=O)(c1ccc(F)cc1)N1CCCCN2[C@H](C1)[C@H](c1ccc(C3=CCCCC3)cc1)[C@@H]2CO`, the inhibition was 105% (active).
For `COc1ccc(C#Cc2ccc([C@@H]3[C@@H](CO)N4CCCCN(C(=O)c5ccncc5)C[C@@H]34)cc2)cc1`, the inhibition was 97.5% (active).
For `C[C@@H]1CN([C@H](C)CO)C(=O)c2cc(NS(=O)(=O)c3cccs3)ccc2O[C@@H](C)CCCCO[C@@H]1CN(C)S(=O)(=O)c1ccc(Cl)cc1`, the inhibition was 2.36% (inactive).
For `OC[C@@H]1Nc2ccc(-c3cccc(F)c3)cc2[C@H]2[C@@H]1CCN2Cc1ccncc1`, the inhibition was 43.3% (active).
With `C[C@H]1CN([C@@H](C)CO)C(=O)c2cc(C#CC3CCCCC3)cnc2O[C@H]1CN(C)S(=O)(=O)c1ccccc1` the inhibition was 62.7% (active).
In the case of `CCN(C[C@H]1[C@H](c2ccccc2)[C@H](CO)N1C(=O)C1CC1)C(=O)NC1CCCC1`, the inhibition is reported as 4.07% (inactive).
For `C[C@@H]1CCCCO[C@H](CN(C)C(=O)NC2CCCCC2)[C@H](C)CN([C@H](C)CO)C(=O)c2cc(NC(=O)Nc3ccc(F)cc3)ccc2O1`, the inhibition was 1.83% (inactive).
For `O=C(NCC1CCCCC1)[C@H]1[C@H](CO)[C@H]2Cn3c(cccc3=O)[C@H]2N1C(=O)CC1CC1`, the inhibition was 2.76% (inactive).
In the case of `COc1cccc(S(=O)(=O)N2CCCCN3[C@H](CO)[C@H](c4ccc(-c5ccncc5)cc4)[C@H]3C2)c1`, the inhibition is reported as 36.2% (active).
With `O=S(=O)(Cc1ccccc1)N1CCCCN2[C@@H](CO)[C@H](c3ccc(-c4ccccc4)cc3)[C@@H]2C1` the inhibition was 106% (active).
With `C[C@@H]1CN([C@H](C)CO)C(=O)c2cccc(NC(=O)NC3CCCCC3)c2O[C@H]1CN(C)Cc1ccc(C(F)(F)F)cc1` the inhibition was 106% (active).
With `C[C@@H]1CN([C@H](C)CO)C(=O)c2cc(/C=C/c3ccccc3)cnc2O[C@@H]1CN(C)Cc1ccncc1` the inhibition was 26.2% (active).
